PubChem BioAssay AID2314 (National Center for Advancing Translational Sciences (NCATS), 2010)
Where “and” joins values, the source holds several entries; their conditions need not be identical. Equal entries are not always repeated. In all, about 300,000 compounds went through this assay and about 37,000 (12%) were called active. The list comes from a sample in which actives are over-represented; it also holds similar structures and randomly drawn compounds. A number with no mark means an inactive call. No stated cut-off is given here; in the data, active means max response mostly above about 13% (no sharp cut-off); inactive means mostly below about 14%.

Experiment: Cycloheximide Counterscreen for Small Molecule Inhibitors of Shiga Toxin; further: read at 38.3 µM for the half of the compounds with a filed dose; 0% is about no effect
Settings: cell reporter, cycloheximide protein synthesis inhibition counterscreen; active compounds read high

Compound | max response
O=C(NCc1cccs1)c1ccc2c(c1)ncn2C1CCCC1 | 31.8% (active)
Cc1ccc(-c2cc(C(=O)N3CCC4(CC3)OCCO4)no2)cc1 | 24.4% (active)
Cc1ccc(OCC(=O)Nc2nnc(-c3ccco3)s2)cc1 | -1.91%
Cc1ccc(NC(=O)CN2CCc3ccccc3C2)cc1 | 16.3% (active)
O=C(/C=C/Nc1ccccc1OC(F)(F)F)C(F)(F)F | -2.95%
COc1ccc(CCC(=O)OCC(=O)Nc2ccc(C)c(S(=O)(=O)N(C)C)c2)cc1 | -1.02%
O=C(O)CC(Cc1ccccc1)C(=O)Nc1ccc([N+](=O)[O-])cc1 (stereo not given) | 11.6%
CC(C)c1ccc(OCC(O)CN2CCN(c3ccccn3)CC2)cc1 (stereo not given) | -1.42%
Cc1ccc(C)c(CSc2nc(-c3ccco3)nc3c2c(=O)n(C)c(=O)n3C)c1 | -2.42%
O=C(O)CCn1c(O)c(C=C2N=c3ccccc3=N2)sc1=S | -1.81%
CCc1cc2c(=O)c(-c3ccon3)c(N)oc2cc1OC | 40.8% (active)
O=C(NC1CCCC1)C1CC(=O)N(c2ccc(F)cc2)C1 (stereo not given) | -4.78%
CC(=O)Nc1ccc(S(=O)(=O)N(C)c2nc3ccccc3nc2Cl)cc1 | 18%
CCC(=O)Nc1ccc(C(=O)Nc2cccc(OC)c2)cc1 | 37.4% (active)
COc1cc(OC)c2c(C)cc(=O)oc2c1C(CCN1CCCCC1)c1ccc(N(C)C)cc1 (stereo not given) | -1.45%
COc1ccc(NC(=O)c2cn(CCC#N)nc2-c2ccc([N+](=O)[O-])cc2)cc1 | -3.78%
CC(=O)Nc1cccc(-c2nc3ccccc3s2)c1C | 23.7% (active)
COc1ccc2c(c1)c1nc3n(c(=O)c1n2CC(=O)Nc1ccccc1)CCS3 | -2.14%
FC(F)(F)c1nc2ccccc2nc1N/N=C/c1ccc(Cl)cc1 | -0.973%
CC(C)c1nc(SCC(=O)Nc2cccc(C(=O)O)c2)c2c3c(sc2n1)CCCC3 | 2.36%

Compound | max response
O=C(NCCCc1ccccc1)c1cc(COc2c(F)cccc2F)on1 | 31.8% (active)
Cc1noc(C)c1/C=N/Nc1ccc2ccccc2n1 | 39.1% (active)
Cc1ccccc1NC(=O)C1CCCN(C(=O)NCc2ccccc2)C1 (stereo not given) | -2.13%
Cn1nnc(NC(=S)NC(=O)c2ccccc2)n1 | 10.8%
Fc1cccc(CSc2nnc3ccc(-c4ccncc4)nn23)c1 | 2.07%
CCCCCCCCCCCCC(NC(C)=O)(C(=O)OCC)C(=O)OCC | -2.57%
O=C(CN1CCN(c2ncccn2)CC1)Nc1ccccc1C(F)(F)F | -6.89%
Cc1[nH]n(-c2ccccc2)c(=O)c1/C=N/NC(=O)c1ccoc1C | 55% (active)
CC(=O)Nc1ccc(SCC(=O)Nc2ccccc2Oc2ccccc2)cc1 | 0.468%
CC(=O)N1CCN(CC(=O)Nc2ccc(C)c(F)c2)CC1 | -6.08%
CCn1nc(C(=O)OCC(=O)N2c3ccccc3CC2C)c2ccccc2c1=O (stereo not given) | -2.9%
O=C(N/N=C/c1ccc(O)c(O)c1)C1c2ccccc2Oc2ccccc21 | -0.597%
Cc1ccc(-c2cn3cc([N+](=O)[O-])ccc3n2)cc1 | 92.8% (active)
CC(C)Oc1ccc(/C=N/NC(=O)c2nnn(-c3nonc3N)c2CN(C)C2CCCCC2)cc1 | -0.539%
Cc1nc(C)c(C(=O)Nc2ccc(C)c(F)c2)o1 | 5.75%
CCOCCCNC(=O)C(NC(=O)CNC(=O)c1ccccc1)c1ccc(OC)cc1 (stereo not given) | -3.78%
CCOC(=O)[C@@H]1[C@H]2COc3cc(OC)ccc3[C@@H]2N2C(=O)N(c3cccc(C)c3)C(=O)[C@@]12C | -1.45%
CCC(C)NCC(=O)Nc1ccc([N+](=O)[O-])cc1C(=O)Nc1ccccc1F (stereo not given) | 9.91%
O=C(O)Cc1csc(-c2cccc(Oc3ccccc3)c2)n1 | -1.21% and 2.4%
COc1ccc(CCNS(=O)(=O)c2cn(C)nc2C)cc1 | -0.628%

Compound | max response
O=C(NCC1COc2ccccc2O1)C1(c2ccccc2)CCCC1 (stereo not given) | -2.77%
COc1ccc(NC(=O)C(C)SCc2ccccc2)cc1 (stereo not given) | 23%
COc1ccc2c(C)cc3nnnn3c2c1 | -1.91%
CCCn1nnc2sc3c(c2c1=O)CCC(C)C3 (stereo not given) | 35.5% (active)
Cc1cccc(NC(=O)CSc2nnc(-c3ccco3)o2)c1 | 5.5%
COc1ccc(NC(=O)c2c(C)oc3c2CCCC3)cc1 | 23.1% (active)
CCn1c(NC(=O)c2nn(C)cc2Br)nc2ccccc21 | -2.42%
CN(Cc1ccccc1)C(=O)c1ccc(COc2ccccc2)cc1 | 7.81%
Cc1cccc2c1cnn2C(=O)CCC(=O)NC1CCCCC1 | 4.44%
O=C(CCN1C(=O)[C@@H]2Cc3ccccc3CN2C1=O)NCCc1ccccc1 | -1.26%
O=C1Nc2cc(C(=O)N3CCN(c4ccc(F)cc4)CC3)ccc2NC1CSCc1cccc(F)c1 (stereo not given) | 2.89%
CCN(CC)S(=O)(=O)c1ccc(N(C)CCc2ccc(OC)c(OC)c2)nc1 | -1.93%
CCC(=O)c1ccc(OCC(O)Cn2nc(C)c(C(C)=O)c2C)cc1 (stereo not given) | -6.71%
Cc1cc(/C=C2/NC(=O)NC2=O)c(C)n1-c1cccnc1 | 7.98%
CSc1nnc(-c2ccc(C(F)(F)F)cn2)o1 | 15.3% (active)
COc1ccc(/C=C2\SC(=S)N(CCC(=O)Nc3cccc(C(=O)O)c3)C2=O)cc1OC | 1.51%
Cc1ccc(C)c(S(=O)(=O)N2CCN(CC(=O)Nc3ccc([N+](=O)[O-])cc3)CC2)c1 | -0.724%
COc1ccc(CCNC(=O)C2CCCN(S(=O)(=O)c3ccc(OC)cc3)C2)cc1 (stereo not given) | -5.86%
CCc1nnc(NC(=O)[C@@H](NC(=O)c2cccc(C)c2)C(C)C)s1 | -2.22%
COc1ccc(NC(=O)c2cc(-c3cc(OC)c(OC)c(OC)c3)nc3ccccc23)c(OC)c1 | -6.98%
